Screening data deposited in PubChem BioAssay by National Center for Advancing Translational Sciences (NCATS).
Rows were chosen to be rich in hits. Some 8% of all compounds tested hit in one or more screens of this group.
FMDV antiviral = High Throughput Screening for Foot and Mouth Disease Virus Antivirals; 410,000 compounds, 1.2% hits; FMDV antiviral cell-based qHTS; Potency, µM (series often up to 57.9 µM), without a hit: at the top dose activity change, negative = inhibition, usual class: inhibitors; AID 1159524, 2015; calls by dose curve; tested in HEK293T cells; further: read-out not given here; potency means the concentration at half of the fitted maximal effect; on the % scale 0 is the no-effect control and ±100 the full control effect; nearly all actives have a fitted effect of over 45% in size
HCV inh = qHTS Assay for Inhibitors of Hepatitis C Virus (HCV); Huh7.5.1 HCVcc-Cre infection, luciferase reporter, 44 h; Potency, µM (series often up to 41.8 µM), without a hit: at the highest dose activity change, negative = inhibition, actives largely listed as inhibitors; 340,000 compounds, 3.4% hits; AID 651820, 2012; active means well fitted inhibition curve with a large enough effect; inconclusive means small, poorly fitted or top-dose-only effect, or another doubt; inactive means no such curve, though single readings can be large or run the other way; further: potency means the concentration at half of the fitted maximal effect; on the % scale 0 is the no-effect control and ±100 the full control effect
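Infectious HCVcc-Cre (~0.5 moi) was added to cells just after compound, with cells seeded 4 h earlier at 1,000 per well. Luciferase activity after 44 h culture reported infection; substrate was incubated 15 min at room temperature before reading.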
Lassa entry inh = qHTS for Inhibitors of binding or entry into cells for Lassa Virus; Potency, µM (doses to about 37.9 µM), for inactives: at the top dose activity change, negative = inhibition, most hits filed as inhibitors; AID 540256, 2011; Lassa virus pseudotype entry inhibition, cell reporter; 300,000 compounds, 1.2% hits; calls by dose curve; tested in HEK293 cells; further: potency means the concentration at half of the fitted maximal effect; on the % scale 0 is the no-effect control and ±100 the full control effect; nearly all actives have a fitted effect of over 50% in size
HCMV antiviral = qHTS Assay for inhibitors of the human cytomegalovirus (HCMV) | activity change, negative = inhibition, % at 57.5 µM | 410,000 compounds, 4.5% hits | HFF cells, HCMV-luciferase reporter, 72 h; hits give low values; in the data active means activity change below about -60%; inconclusive means no clear call, values can overlap the other calls; inactive means above about -39%; further: on the % scale 0 is the no-effect control and ±100 the full control effect
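Cell-based, HFFs, 1000 cells/well, 16 h 37C; cpds in DMSO + HCMV-luc, MOI 1 PFU/cell; 72 h 37C; OneGlo luminescence after 5 min RT; norm. to buffer vs Salinomycin 10uM.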
Marburg entry inh = qHTS for inhibitors of binding or entry into cells for Marburg Virus; Marburg virus pseudotyped entry inhibition, cell reporter; Potency, µM (titrated, usually from 37.8 µM), for inactives: top-dose activity change, negative = inhibition, actives largely listed as inhibitors; 300,000 compounds, 1.8% hits; AID 540276, 2011; calls by dose curve; tested in HEK293 cells; further: potency means the concentration at half of the fitted maximal effect; on the % scale 0 is the no-effect control and ±100 the full control effect
SARS PLP yeast = qHTS of Yeast-based Assay for SARS-CoV PLP; S. cerevisiae expressing SARS-CoV PLpro, growth rescue; Potency, µM (top dose mostly 32.9 µM), for inactives: top-dose activity, positive = growth rescue, most hits filed as activators; 330,000 compounds, 0.19% hits; calls by dose curve; further: potency means the concentration at half of the fitted maximal effect; 0% is about no effect; nearly all actives have a fitted effect of over 55% in size
Numbers without * were called inactive; [ ] = dose if it differs, or a comment.

C=CCn1c(=O)n([C@@H]2O[C@H](CO)[C@@H](O)[C@H]2O)c2nc(N)[nH]c(=O)c21 was read as FMDV antiviral -5.2%.
`O=C(NNC(=O)c1ccccc1O)c1ccc(S(=O)(=O)Nc2ccccc2F)cc1` gave FMDV antiviral 16.1%, HCV inh 15.8µM*, Lassa entry inh 4.3%, HCMV antiviral -3.6, Marburg entry inh 1.5%[46.1 µM] and SARS PLP yeast 2.0%.
Screening CCCN1CCN(C(=O)c2cc3c(s2)-c2ccccc2OC3)CC1 returned FMDV antiviral 51.5%, HCV inh -8.8%, HCMV antiviral 60.7 and SARS PLP yeast -6.1%.
Screening Cc1cc(=O)c2cc(C(=O)Nc3ccc(F)cc3)ccc2[nH]1 returned FMDV antiviral -7.2%, Lassa entry inh 7.3%[46.1 µM], HCMV antiviral 5.5 and Marburg entry inh 5.2%[46.1 µM].
COc1ccc(C2C(Oc3ccccc3)C(=O)N2c2cc(C)ccc2C)cc1OC (stereo not drawn) was read as FMDV antiviral 14.1%, HCV inh 1.9%, Lassa entry inh inconclusive, HCMV antiviral -8.8, Marburg entry inh inconclusive and SARS PLP yeast 4.0%.
CCC(=NCc1ccc2c(c1)OCO2)c1c(O)n(C)c(=O)n(C)c1=O was read as FMDV antiviral inconclusive, HCV inh inconclusive, Lassa entry inh inconclusive, HCMV antiviral -65.8*, Marburg entry inh inconclusive and SARS PLP yeast 3.4%.
For CCOC(=O)N1CCN(Cc2ccc3c(c2)CN(C(=O)c2ccc4ncccc4c2)CCO3)CC1 the results were FMDV antiviral 28.2µM*.
For CC(=NNC(=S)SCc1ccccc1)c1ccccn1 the results were FMDV antiviral inconclusive, HCV inh 0.316µM*, Lassa entry inh 1.58µM*, HCMV antiviral -96.5* and Marburg entry inh 0.891µM*.
Screening Cc1cc(/C=C2/SC(=S)N(c3cccc(C(F)(F)F)c3)C2=O)c(C)n1-c1cccnc1 returned FMDV antiviral inconclusive, HCV inh 1.58µM*, Lassa entry inh inconclusive and Marburg entry inh inconclusive.
`O=C(CSc1cccc[n+]1[O-])Nc1cc(Cl)ccc1[N+](=O)[O-]` gave FMDV antiviral -18.8%, HCV inh -24.6%, Lassa entry inh 20.6%, HCMV antiviral -10.7, Marburg entry inh 29.9% and SARS PLP yeast 4.8%.
`CN(C)S(=O)(=O)c1ccc(Cl)c(NC(=O)CSc2nc3c(cc2C#N)C(=O)CCC3)c1` gave FMDV antiviral -16.1%, HCV inh 9.4%, Lassa entry inh -10.4%, HCMV antiviral -20.1, Marburg entry inh -0.3% and SARS PLP yeast 19.9%.
`Cc1ccc(C(=O)Nc2onc3c2CCCC3)cc1` gave FMDV antiviral 8.91µM*, Lassa entry inh inconclusive, HCMV antiviral -74.9* and Marburg entry inh inconclusive.
`C#C[C@]1(O)CC[C@H]2[C@@H]3CCC4=Cc5oncc5C[C@]4(C)[C@H]3CC[C@@]21C` gave FMDV antiviral 39.8µM*, HCV inh 7.0% and HCMV antiviral 9.3.
Screening COCCNC(=O)CCc1c(C)nc2c(c(C)nn2-c2ccc(C)cc2)c1C returned FMDV antiviral inconclusive, HCV inh -8.5%, Lassa entry inh -12.4%[46.1 µM], HCMV antiviral -11.5, Marburg entry inh inconclusive and SARS PLP yeast -1.9%.
For Cc1ccc(C)c(NC(=O)CN2C(=O)CCc3cc(S(=O)(=O)N4CCCCC4)ccc32)c1 the results were FMDV antiviral 17.8%, Lassa entry inh 7.2%[46.1 µM] and HCMV antiviral 10.3.
Screening O=P(CCCCCCCCCP(=O)(c1ccccc1)c1ccccc1)(c1ccccc1)c1ccccc1 returned FMDV antiviral inconclusive, HCV inh 14.1µM*, Lassa entry inh inconclusive, HCMV antiviral -35.1, Marburg entry inh inconclusive and SARS PLP yeast -17.1%.
For CCOc1ccc(NC(=O)N2CCN(c3ccc(Cl)c(Cl)c3)CC2)cc1 the results were FMDV antiviral -11.3%, Lassa entry inh -12.6%[46.1 µM], HCMV antiviral -35.9 and Marburg entry inh -1.9%[46.1 µM].
`COCCCn1c(SCCc2ccccc2)nc2cc(OC)c(OC)cc2c1=N` gave FMDV antiviral inconclusive, HCV inh 12.6µM*, HCMV antiviral -18.1 and SARS PLP yeast -6.7%.
Cc1ccccc1N1CCN(S(=O)(=O)c2nnc(NC(=O)c3ccc(C(C)C)cc3)s2)CC1 was read as FMDV antiviral inconclusive, Lassa entry inh -17.3%[46.1 µM] and HCMV antiviral -15.7.
Screening NC(N)=N/N=C/c1ccc(OCc2ccccc2)cc1 returned HCV inh inconclusive, Lassa entry inh 2.2%, HCMV antiviral -96.5*, Marburg entry inh inconclusive and SARS PLP yeast -2.3%.
For N#Cc1cc2c(nc1SCC(=O)Nc1ccc(C(F)(F)F)cc1)C1CCN2CC1 the results were FMDV antiviral inconclusive, Lassa entry inh -2.5%[46.1 µM], HCMV antiviral -75.4* and Marburg entry inh inconclusive.
For CCC(C)(C)NC(=O)C1CCN(S(=O)(=O)c2c(C)noc2/C=C/c2ccc(C)cc2)CC1 the results were FMDV antiviral -14.0%, Lassa entry inh -18.3%[46.1 µM] and HCMV antiviral -3.2.
For COC(=O)C1(C(=O)OC)CC(CO)C(=O)[C@H]1c1ccccc1 (stereo partly drawn) the results were Marburg entry inh -8.4%[14.2 µM].
`Cc1ccc(NCc2cccn2-c2nnc(N3CCC(C(=O)NCCc4ccccc4)CC3)s2)cc1` gave FMDV antiviral 2.1%, HCMV antiviral -39.0 and Marburg entry inh inconclusive.
Screening Cc1ccc(-c2nn(C)c(=O)c3ccccc23)cc1S(=O)(=O)NCCN(C)C returned FMDV antiviral 20.1%, HCV inh 6.1%, Lassa entry inh -21.2%[46.1 µM], HCMV antiviral 29.5, Marburg entry inh 11.2µM* and SARS PLP yeast -0.2%.
Screening Cc1ccc(O)c(C2=NNC(O)(C(F)(F)F)C2)c1 (stereo not drawn) returned FMDV antiviral -15.2%, HCV inh 11.2µM*, Lassa entry inh inconclusive, HCMV antiviral -30.3, Marburg entry inh -12.3% and SARS PLP yeast -12.6%.
Screening CCC(=O)Nc1nnc(S(=O)(=O)N(CC)c2ccc(Cl)cc2)s1 returned FMDV antiviral 3.2%, HCV inh 7.7%, HCMV antiviral -67.3* and SARS PLP yeast -0.5%.
Screening CCCCSc1ncnc2c1c(-c1ccccc1)cn2-c1cccc(F)c1 returned FMDV antiviral 5.3%, Lassa entry inh 23.8%[46.1 µM], HCMV antiviral -3.7 and Marburg entry inh inconclusive.
`CC1CCN(CCOc2ccc(C(=O)c3ccccc3)cc2)CC1` gave FMDV antiviral -21.0%, HCV inh -23.3%, Lassa entry inh -26.6%, HCMV antiviral 57.1, Marburg entry inh inconclusive and SARS PLP yeast -3.3%.
